# Experiments:
# Test in all cases: DAPPL (digital affinity profiling via proximity ligation, sequencing); 10 mM Tris-HCl pH 7.5, 50 mM NaCl, 1 mM DTT, 4% glycerol, room temperature, 30 min; GST-TFs on glutathione beads, 16-mer random dsDNA library, 0.1% formaldehyde crosslink after washing; high values mean tight binding
# [1] = molecular target: T1, FLI1 (Homo sapiens, UniProt Q01543 1-452); details: protein: recombinant; tags: N-terminal GST; dsDNA, one strand shown
# T1 sequence: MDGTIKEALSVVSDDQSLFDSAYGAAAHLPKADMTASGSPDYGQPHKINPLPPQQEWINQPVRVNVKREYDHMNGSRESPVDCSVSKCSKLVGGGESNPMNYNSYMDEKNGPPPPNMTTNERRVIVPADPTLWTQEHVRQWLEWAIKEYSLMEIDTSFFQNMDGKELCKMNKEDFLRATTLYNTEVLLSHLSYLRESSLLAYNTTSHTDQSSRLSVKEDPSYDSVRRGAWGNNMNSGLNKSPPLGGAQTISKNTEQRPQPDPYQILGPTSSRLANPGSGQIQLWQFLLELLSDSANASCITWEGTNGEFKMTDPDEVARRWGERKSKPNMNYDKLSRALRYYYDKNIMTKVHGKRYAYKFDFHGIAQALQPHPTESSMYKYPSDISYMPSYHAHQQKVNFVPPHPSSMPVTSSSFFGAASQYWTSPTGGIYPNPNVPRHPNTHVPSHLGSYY
# Summary of the method: (§1)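 Binding signal is each hexamer's read frequency for a factor divided by its frequency in the tag-only sample. The factors were GST-fused human transcription factors from yeast, captured on glutathione beads, DNA-barcoded and pooled with that sample. Pools were incubated with 200 nmole of a random double-stranded 16-mer DNA library in Tris/NaCl/DTT/glycerol buffer at room temperature for 30 min, then washed, crosslinked with 0.1% formaldehyde, proximity-ligated with BsaI/T4 ligase (1 h, 37 °C), PCR-amplified and sequenced on an Illumina NextSeq500.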
# [2] = molecular target: T2, ELK1 (Homo sapiens, UniProt P19419 1-428); details: protein: recombinant; tags: N-terminal GST; dsDNA, one strand shown
# T2 sequence: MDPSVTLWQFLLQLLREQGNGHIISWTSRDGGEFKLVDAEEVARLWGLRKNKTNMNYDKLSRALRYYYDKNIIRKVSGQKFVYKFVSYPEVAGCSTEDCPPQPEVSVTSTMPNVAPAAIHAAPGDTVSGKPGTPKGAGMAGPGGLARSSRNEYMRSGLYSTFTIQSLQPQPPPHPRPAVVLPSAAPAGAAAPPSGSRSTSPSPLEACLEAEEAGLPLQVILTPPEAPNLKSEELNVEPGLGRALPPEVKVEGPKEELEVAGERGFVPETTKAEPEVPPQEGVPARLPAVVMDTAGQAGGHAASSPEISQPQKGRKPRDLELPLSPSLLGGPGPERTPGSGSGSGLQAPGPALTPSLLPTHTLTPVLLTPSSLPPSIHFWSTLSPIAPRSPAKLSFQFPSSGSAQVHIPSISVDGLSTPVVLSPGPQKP
# Summary of the method: as §1
# [3] = molecular target: T3, GABPA (Homo sapiens, UniProt Q06546 1-454); details: protein: recombinant; tags: N-terminal GST; dsDNA, one strand shown
# T3 sequence: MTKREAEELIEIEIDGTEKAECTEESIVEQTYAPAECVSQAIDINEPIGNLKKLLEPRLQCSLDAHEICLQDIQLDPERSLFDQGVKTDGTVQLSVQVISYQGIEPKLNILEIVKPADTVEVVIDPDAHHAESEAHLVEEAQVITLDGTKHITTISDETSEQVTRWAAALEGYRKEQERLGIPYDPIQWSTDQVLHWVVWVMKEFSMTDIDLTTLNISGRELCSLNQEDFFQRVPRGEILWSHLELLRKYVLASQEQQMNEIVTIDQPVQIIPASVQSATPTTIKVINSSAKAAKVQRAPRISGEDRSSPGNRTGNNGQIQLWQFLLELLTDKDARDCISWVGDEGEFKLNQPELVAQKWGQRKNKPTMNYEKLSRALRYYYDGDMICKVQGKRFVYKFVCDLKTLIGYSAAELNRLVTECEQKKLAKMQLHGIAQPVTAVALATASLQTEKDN
# Summary of the method: as §1
# [4] = molecular target: T4, ERG (Homo sapiens, UniProt P11308 1-479); details: protein: recombinant; tags: N-terminal GST; dsDNA, one strand shown
# T4 sequence: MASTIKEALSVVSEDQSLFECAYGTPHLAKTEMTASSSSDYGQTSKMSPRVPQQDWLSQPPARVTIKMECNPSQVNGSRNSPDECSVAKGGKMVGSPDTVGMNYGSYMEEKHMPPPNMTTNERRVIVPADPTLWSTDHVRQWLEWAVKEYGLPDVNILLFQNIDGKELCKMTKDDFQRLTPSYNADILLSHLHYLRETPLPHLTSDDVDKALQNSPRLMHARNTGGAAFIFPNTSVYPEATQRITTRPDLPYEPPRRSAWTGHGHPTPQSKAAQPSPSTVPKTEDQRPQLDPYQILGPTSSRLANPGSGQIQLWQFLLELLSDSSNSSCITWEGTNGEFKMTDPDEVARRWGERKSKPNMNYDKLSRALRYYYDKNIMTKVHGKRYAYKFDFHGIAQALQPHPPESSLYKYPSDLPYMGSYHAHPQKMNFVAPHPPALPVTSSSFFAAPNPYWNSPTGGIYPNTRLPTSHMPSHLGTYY
# Summary of the method: as §1
# [5] = molecular target: ELF1 (Homo sapiens, UniProt P32519 1-619); details: protein: recombinant; tags: N-terminal GST; dsDNA, one strand shown
# Summary of the method: as §1
# [6] = molecular target: T5, EHF (Homo sapiens, UniProt Q9NZC4 1-300); details: protein: recombinant; tags: N-terminal GST; dsDNA, one strand shown
# T5 sequence: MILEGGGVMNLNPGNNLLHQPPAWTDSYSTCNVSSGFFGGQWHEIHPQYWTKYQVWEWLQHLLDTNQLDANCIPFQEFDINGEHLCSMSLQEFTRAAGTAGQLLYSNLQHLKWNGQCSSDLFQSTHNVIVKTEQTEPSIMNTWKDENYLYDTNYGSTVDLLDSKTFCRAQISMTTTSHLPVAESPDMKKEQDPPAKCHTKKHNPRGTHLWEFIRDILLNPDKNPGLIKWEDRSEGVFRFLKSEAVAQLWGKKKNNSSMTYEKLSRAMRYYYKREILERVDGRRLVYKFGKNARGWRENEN
# Summary of the method: as §1
# [7] = molecular target: SPI1 (Homo sapiens, UniProt P17947 1-270); details: protein: recombinant; tags: N-terminal GST; dsDNA, one strand shown
# Summary of the method: as §1
# [8] = molecular target: SPIB (Homo sapiens, UniProt Q01892 1-262); details: protein: recombinant; tags: N-terminal GST; dsDNA, one strand shown
# Summary of the method: as §1
# [9] = molecular target: T6, ELK3 (Homo sapiens, UniProt P41970 1-407); details: protein: recombinant; tags: N-terminal GST; dsDNA, one strand shown
# T6 sequence: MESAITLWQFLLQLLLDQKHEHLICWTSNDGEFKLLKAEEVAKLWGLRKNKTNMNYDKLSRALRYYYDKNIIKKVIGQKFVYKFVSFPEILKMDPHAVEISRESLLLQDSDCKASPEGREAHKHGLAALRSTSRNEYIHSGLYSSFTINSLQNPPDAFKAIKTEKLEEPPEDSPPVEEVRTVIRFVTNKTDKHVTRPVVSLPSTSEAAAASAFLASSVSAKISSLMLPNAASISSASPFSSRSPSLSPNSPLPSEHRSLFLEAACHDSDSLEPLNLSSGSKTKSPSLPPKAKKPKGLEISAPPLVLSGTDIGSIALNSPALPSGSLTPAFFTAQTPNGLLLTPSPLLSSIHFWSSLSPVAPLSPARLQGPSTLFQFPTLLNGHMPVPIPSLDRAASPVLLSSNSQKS
# Summary of the method: as §1
# [10] = molecular target: T7, FEV (Homo sapiens, UniProt Q99581 1-238); details: protein: recombinant; tags: N-terminal GST; dsDNA, one strand shown
# T7 sequence: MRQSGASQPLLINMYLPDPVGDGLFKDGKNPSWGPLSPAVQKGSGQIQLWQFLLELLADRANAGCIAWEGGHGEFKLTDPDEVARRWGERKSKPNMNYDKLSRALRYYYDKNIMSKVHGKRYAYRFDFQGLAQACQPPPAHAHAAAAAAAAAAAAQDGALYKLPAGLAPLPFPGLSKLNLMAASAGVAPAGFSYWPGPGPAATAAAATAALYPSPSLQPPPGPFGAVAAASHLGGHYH
# Summary of the method: as §1
# [11] = molecular target: ETV5 (Homo sapiens, UniProt P41161 1-510); details: protein: recombinant; tags: N-terminal GST; dsDNA, one strand shown
# Summary of the method: as §1
# [12] = molecular target: HSF1 (Homo sapiens, UniProt Q00613 1-529); details: protein: recombinant; tags: N-terminal GST; chain copies: 3; dsDNA, one strand shown
# Summary of the method: as §1
# [13] = molecular target: T8, SPIC (Homo sapiens, UniProt Q8N5J4 1-248); details: protein: recombinant; tags: N-terminal GST; dsDNA, one strand shown
# T8 sequence: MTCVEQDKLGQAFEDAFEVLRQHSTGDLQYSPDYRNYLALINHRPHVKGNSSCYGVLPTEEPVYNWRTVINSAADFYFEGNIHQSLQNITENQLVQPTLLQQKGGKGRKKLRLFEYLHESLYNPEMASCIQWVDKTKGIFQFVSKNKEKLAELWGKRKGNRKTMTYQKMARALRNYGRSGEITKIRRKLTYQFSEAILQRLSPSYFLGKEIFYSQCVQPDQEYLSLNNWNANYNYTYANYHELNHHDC
# Summary of the method: as §1
# [14] = molecular target: ELF4 (Homo sapiens, UniProt Q99607 1-663); details: protein: recombinant; tags: N-terminal GST; dsDNA, one strand shown
# Summary of the method: as §1
# [15] = molecular target: T9, ELK4 (Homo sapiens, UniProt P28324-2 1-405); details: protein: recombinant; tags: N-terminal GST; dsDNA, one strand shown
# T9 sequence: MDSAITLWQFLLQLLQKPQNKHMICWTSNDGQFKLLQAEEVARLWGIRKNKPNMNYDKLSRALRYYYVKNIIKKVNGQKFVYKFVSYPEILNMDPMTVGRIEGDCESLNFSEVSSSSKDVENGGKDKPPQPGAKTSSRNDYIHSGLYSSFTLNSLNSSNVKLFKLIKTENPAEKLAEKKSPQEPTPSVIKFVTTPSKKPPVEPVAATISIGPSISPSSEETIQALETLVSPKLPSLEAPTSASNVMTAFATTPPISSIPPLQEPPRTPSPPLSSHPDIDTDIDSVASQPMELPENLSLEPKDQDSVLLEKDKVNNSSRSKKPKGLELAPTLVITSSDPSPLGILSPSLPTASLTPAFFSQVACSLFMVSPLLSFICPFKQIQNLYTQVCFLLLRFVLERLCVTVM
# Summary of the method: as §1
# [16] = molecular target: T10, ETV2 (Homo sapiens, UniProt O00321 1-342); details: protein: recombinant; tags: N-terminal GST; dsDNA, one strand shown
# T10 sequence: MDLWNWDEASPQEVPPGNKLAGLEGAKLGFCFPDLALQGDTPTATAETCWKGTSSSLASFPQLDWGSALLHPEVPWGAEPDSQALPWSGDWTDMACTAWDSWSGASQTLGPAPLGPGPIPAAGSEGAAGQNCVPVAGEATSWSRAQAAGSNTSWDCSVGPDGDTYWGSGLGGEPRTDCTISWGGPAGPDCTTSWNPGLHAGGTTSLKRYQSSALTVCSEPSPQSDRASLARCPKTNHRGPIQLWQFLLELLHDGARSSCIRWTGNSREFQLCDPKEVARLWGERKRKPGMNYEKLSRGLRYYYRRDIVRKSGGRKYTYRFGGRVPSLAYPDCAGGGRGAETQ
# Summary of the method: as §1
# [17] = molecular target: T11, ELF3 (Homo sapiens, UniProt P78545 1-371); details: protein: recombinant; tags: N-terminal GST; dsDNA, one strand shown
# T11 sequence: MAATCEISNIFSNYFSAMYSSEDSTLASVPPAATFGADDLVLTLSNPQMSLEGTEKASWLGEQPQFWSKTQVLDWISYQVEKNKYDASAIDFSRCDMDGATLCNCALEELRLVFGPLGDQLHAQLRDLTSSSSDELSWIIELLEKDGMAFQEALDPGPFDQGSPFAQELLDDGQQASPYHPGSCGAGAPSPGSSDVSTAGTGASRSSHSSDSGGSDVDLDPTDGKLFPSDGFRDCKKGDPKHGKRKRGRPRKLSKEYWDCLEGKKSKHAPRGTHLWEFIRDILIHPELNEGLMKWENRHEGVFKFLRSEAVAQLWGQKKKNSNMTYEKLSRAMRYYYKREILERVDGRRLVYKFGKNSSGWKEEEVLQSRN
# Summary of the method: as §1
# [18] = molecular target: CRX (Homo sapiens, UniProt O43186 1-299); details: protein: recombinant; tags: N-terminal GST; dsDNA, one strand shown
# Summary of the method: as §1
# [19] = molecular target: ETV1 (Homo sapiens, UniProt P50549 1-477); details: protein: recombinant; tags: N-terminal GST; dsDNA, one strand shown
# Summary of the method: as §1
# Chain of CRX (O43186 whole entry): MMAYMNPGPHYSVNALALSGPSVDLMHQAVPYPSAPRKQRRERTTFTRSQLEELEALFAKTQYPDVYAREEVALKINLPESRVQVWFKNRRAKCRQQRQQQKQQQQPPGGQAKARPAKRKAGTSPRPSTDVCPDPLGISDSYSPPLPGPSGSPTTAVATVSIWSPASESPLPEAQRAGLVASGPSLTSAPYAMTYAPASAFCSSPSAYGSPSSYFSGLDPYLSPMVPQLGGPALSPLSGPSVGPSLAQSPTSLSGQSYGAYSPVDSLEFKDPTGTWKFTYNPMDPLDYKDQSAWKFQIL
# Chain of ELF1 (P32519 whole entry): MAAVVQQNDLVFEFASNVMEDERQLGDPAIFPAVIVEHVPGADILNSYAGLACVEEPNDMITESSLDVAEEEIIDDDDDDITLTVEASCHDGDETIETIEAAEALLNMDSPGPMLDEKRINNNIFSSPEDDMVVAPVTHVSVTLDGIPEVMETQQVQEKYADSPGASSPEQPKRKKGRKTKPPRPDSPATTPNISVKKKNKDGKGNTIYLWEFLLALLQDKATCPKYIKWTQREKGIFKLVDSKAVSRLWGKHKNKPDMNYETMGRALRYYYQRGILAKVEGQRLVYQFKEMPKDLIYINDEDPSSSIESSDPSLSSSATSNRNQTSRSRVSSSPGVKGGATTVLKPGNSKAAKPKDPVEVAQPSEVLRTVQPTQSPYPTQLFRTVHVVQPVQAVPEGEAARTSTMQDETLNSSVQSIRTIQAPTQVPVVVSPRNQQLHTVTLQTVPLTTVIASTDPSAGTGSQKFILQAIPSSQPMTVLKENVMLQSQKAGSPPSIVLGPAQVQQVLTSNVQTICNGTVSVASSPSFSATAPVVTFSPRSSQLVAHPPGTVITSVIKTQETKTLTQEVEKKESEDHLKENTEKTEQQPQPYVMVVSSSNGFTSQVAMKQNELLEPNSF
# Chain of ETV5 (P41161 whole entry): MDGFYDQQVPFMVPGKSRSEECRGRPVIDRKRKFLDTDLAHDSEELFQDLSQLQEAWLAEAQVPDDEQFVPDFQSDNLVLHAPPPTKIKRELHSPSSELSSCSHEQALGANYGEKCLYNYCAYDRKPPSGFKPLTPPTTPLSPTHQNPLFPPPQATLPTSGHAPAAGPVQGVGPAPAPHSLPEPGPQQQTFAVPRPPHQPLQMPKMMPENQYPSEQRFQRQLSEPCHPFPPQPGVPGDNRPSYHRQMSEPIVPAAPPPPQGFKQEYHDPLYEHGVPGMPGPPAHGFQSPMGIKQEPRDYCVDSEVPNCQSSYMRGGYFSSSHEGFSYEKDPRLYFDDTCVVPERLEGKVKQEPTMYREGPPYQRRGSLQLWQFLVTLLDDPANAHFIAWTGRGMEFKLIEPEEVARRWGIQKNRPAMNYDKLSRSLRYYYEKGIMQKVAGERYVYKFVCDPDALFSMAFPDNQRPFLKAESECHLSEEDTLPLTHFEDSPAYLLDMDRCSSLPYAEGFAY
# Chain of SPIB (Q01892 whole entry): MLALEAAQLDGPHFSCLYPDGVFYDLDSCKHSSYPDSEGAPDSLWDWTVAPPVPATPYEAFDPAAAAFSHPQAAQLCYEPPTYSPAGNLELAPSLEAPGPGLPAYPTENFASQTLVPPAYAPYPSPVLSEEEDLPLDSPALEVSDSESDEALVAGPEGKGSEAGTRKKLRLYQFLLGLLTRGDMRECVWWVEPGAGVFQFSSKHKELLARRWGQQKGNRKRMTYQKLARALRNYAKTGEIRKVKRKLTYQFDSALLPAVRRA
# Chain of HSF1 (Q00613 whole entry): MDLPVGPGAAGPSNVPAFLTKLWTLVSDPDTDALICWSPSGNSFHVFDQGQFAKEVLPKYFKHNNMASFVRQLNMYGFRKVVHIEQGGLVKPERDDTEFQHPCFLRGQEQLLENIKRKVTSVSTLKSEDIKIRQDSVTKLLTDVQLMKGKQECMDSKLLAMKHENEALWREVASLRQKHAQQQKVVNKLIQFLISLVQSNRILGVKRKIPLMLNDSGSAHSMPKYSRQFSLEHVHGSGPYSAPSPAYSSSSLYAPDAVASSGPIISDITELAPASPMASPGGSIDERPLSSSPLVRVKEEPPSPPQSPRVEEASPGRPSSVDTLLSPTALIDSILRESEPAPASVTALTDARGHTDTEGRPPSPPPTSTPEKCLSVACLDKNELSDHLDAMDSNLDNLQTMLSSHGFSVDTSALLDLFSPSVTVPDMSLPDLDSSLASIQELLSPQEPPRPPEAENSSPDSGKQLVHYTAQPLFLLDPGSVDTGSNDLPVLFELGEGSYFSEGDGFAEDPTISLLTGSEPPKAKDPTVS
# Chain of ETV1 (P50549 whole entry): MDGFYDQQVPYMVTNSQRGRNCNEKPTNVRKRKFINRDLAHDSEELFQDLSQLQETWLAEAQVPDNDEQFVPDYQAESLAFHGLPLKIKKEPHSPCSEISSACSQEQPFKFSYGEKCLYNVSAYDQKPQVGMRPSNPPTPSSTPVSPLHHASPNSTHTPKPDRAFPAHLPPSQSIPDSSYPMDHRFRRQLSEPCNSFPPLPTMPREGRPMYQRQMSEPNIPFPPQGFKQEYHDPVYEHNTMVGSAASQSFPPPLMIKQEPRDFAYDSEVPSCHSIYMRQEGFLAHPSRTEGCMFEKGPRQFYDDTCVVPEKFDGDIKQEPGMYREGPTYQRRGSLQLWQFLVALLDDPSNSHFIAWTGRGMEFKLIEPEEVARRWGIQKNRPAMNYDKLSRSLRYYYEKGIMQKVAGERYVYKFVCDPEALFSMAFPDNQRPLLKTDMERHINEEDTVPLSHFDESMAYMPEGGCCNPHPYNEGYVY
# Chain of ELF4 (Q99607 whole entry): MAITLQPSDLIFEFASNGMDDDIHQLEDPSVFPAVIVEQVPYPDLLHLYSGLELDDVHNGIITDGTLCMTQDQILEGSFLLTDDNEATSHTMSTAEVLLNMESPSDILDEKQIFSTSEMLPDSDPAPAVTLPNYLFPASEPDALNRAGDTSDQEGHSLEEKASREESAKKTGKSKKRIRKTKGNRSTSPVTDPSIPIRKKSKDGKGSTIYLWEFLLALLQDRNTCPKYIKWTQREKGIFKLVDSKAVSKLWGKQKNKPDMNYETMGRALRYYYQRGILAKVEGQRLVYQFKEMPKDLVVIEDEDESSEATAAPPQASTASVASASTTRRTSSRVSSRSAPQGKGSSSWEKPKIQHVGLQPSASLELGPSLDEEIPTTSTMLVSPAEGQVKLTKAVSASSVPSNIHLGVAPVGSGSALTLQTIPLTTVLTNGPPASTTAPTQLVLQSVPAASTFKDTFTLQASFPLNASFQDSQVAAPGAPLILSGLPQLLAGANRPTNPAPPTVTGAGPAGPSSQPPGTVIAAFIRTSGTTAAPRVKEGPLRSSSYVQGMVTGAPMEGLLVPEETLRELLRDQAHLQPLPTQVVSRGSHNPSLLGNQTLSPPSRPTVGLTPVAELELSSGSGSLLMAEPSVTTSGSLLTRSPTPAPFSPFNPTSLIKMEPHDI
sequence,measurement,setting,value
ACTCCC,binding signal,[1],"1.52 fold enrichment (6-mer frequency, TF over GST control)"
same,binding signal,[2],"1.2 fold enrichment (6-mer frequency, TF over GST control)"
same,binding signal,[3],"1.42 fold enrichment (6-mer frequency, TF over GST control)"
same,binding signal,[4],"1.45 fold enrichment (6-mer frequency, TF over GST control)"
same,binding signal,[5],"1.46 fold enrichment (6-mer frequency, TF over GST control)"
same,binding signal,[6],"1.38 fold enrichment (6-mer frequency, TF over GST control)"
same,binding signal,[7],"1.38 fold enrichment (6-mer frequency, TF over GST control)"
same,binding signal,[8],"1.42 fold enrichment (6-mer frequency, TF over GST control)"
same,binding signal,[9],"1.43 fold enrichment (6-mer frequency, TF over GST control)"
same,binding signal,[10],"1.32 fold enrichment (6-mer frequency, TF over GST control)"
same,binding signal,[11],"1.42 fold enrichment (6-mer frequency, TF over GST control)"
same,binding signal,[12],"1.15 fold enrichment (6-mer frequency, TF over GST control)"
same,binding signal,[13],"1.46 fold enrichment (6-mer frequency, TF over GST control)"
same,binding signal,[14],"1.31 fold enrichment (6-mer frequency, TF over GST control)"
same,binding signal,[15],"1.32 fold enrichment (6-mer frequency, TF over GST control)"
same,binding signal,[16],"1.11 fold enrichment (6-mer frequency, TF over GST control)"
same,binding signal,[17],"1.25 fold enrichment (6-mer frequency, TF over GST control)"
same,binding signal,[18],"1.13 fold enrichment (6-mer frequency, TF over GST control)"
same,binding signal,[19],"1.25 fold enrichment (6-mer frequency, TF over GST control)"
